Source: PubChem
This is one part of a sample in which hits are shown more often than they occur.
mut p53 react: mutant p53 pathway reactivation | 28,000 compounds, 1.5% hits | SW480 PUMA-promoter luciferase | AID 624151 | activation, % at 9.98 µM; in the data active = activation above about 52%
STK33 inh: human STK33 kinase inhibition | ADP-Glo luminescence, MBP substrate | AID 2322 | 27,000 compounds, 0.44% hits | inhibition, % at 12.5 µM; in the data active = inhibition above about 20%
Target sequence (Q9BYT3 whole entry, looked up): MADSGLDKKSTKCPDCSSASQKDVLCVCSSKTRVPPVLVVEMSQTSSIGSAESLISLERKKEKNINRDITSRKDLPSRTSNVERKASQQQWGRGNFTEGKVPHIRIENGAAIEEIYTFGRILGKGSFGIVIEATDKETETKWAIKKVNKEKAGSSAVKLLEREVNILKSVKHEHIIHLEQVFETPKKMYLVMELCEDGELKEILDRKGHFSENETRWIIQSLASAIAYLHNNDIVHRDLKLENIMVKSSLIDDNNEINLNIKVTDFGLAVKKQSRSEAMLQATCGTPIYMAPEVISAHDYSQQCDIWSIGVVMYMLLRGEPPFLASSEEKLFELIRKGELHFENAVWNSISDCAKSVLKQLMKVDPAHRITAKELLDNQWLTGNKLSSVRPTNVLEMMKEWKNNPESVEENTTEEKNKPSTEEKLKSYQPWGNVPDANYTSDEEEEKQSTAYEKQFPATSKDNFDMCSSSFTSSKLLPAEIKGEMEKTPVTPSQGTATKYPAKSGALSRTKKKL
ID4 binder: binders of human ID4 protein | P47928 | small molecule microarray, Flag-ID4 binding, fluorescence F/B | calls only | 31,000 compounds, 1.2% hits | AID 624137; call rule not given here;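 note: a binder raises fluorescence above local background on the spot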
NOMO-1 viab: STK33 inhibitor candidate reducing NOMO-1 cell viability; 37,000 compounds, 7.5% hits; inhibition, % (test concentration not listed); NOMO-1 AML viability, CellTiter-Glo luminescence, 72 h; in the data active = inhibition above about 80%
Starred values were filed as active, the others as inactive; i = inactive; . = no result given; + = active, no number.

SMILES	mut p53 react	STK33 inh	ID4 binder	NOMO-1 viab
COc1ccc(NC(=O)Nc2ccc3c(c2)CC(=O)N([C@H](C)CO)C[C@@H](C)[C@@H](CN(C)C(=O)Nc2ccc4c(c2)OCO4)O3)cc1	.	-2.1	.	-5.3
CC(=O)c1ccc(NC(=O)CSc2nc(O)c(-c3ccccc3)c(=O)[nH]2)cc1	28.6	-3.0	i	18.9
C[C@H]1CN([C@@H](C)CO)C(=O)c2cccc(NC(=O)Nc3cccc4ccccc34)c2O[C@H]1CN(C)Cc1ccc(C(=O)Nc2ccccc2N)cc1	.	.	.	128.5*
C[C@H]1CN([C@@H](C)CO)C(=O)c2cc(NC(=O)Nc3ccc(C(F)(F)F)cc3)ccc2O[C@H]1CN(C)S(=O)(=O)c1ccccc1	-36.2	-3.0	.	97.4*
O=C(c1ccccc1)c1cccc(N=Cc2c(O)[nH]c(=O)[nH]c2=O)c1	.	.	.	-14.6
CS(=O)(=O)N(CC(=O)Nc1ccccc1C(F)(F)F)c1cc(Cl)c(Cl)cc1Cl	-1.8	-5.1	i	4.9
O=C(COc1ccc(Br)cc1)Nc1ccc2oc(-c3ccc(F)cc3)nc2c1	69.3*	1.7	i	25.2
O=C(CC1(O)C(=O)N(Cc2cccc3ccccc23)c2ccccc21)c1ccccc1[N+](=O)[O-] (stereo unspecified)	-5.1	3.4	i	114.5*
CCc1ccc(C2C(C#N)=C(C)NC3=C2C(=O)CC(C)(C)C3)cc1 (stereo unspecified)	.	.	.	86.1*
C[C@@H]1CCCCO[C@@H](CN(C)C(=O)Nc2cccc3ccccc23)[C@@H](C)CN([C@H](C)CO)C(=O)c2cc(NC(=O)Nc3ccccc3)ccc2O1	.	2.8	.	40.8
C[C@@H]1CN([C@H](C)CO)C(=O)Cc2cc(NC(=O)Nc3ccc(F)cc3)ccc2O[C@@H]1CN(C)Cc1ccc(C(=O)Nc2ccccc2N)cc1	.	.	.	97.3*
C[C@H]1CN([C@@H](C)CO)C(=O)Cc2cc(NC(=O)Nc3cccc4ccccc34)ccc2O[C@H]1CN(C)Cc1ccc(C(F)(F)F)cc1	.	4.8	.	105.8*
Cc1ccc(-c2ccc3c(c2)O[C@@H](CN(C)C(=O)Nc2ccc(C(F)(F)F)cc2)[C@@H](C)CN([C@H](C)CO)S3(=O)=O)cc1	-56.4	.	i	.
Cc1ccc(-c2cc(C(=O)NCc3ccco3)no2)cc1	73.4*	-3.0	i	2.3
CC(=O)Nc1nc(C23CC4CC(CC(C4)C2)C3)cs1	.	.	.	4.4
CNC[C@H]1Oc2ccc(NC(=O)C3CCCCC3)cc2CC(=O)N([C@@H](C)CO)C[C@H]1C	.	.	.	11.7
Cc1ccc(S(=O)(=O)Nc2ccc3c(c2)CC(=O)N([C@@H](C)CO)C[C@H](C)[C@@H](CN(C)C(=O)Nc2cccc4ccccc24)O3)cc1	.	-1.5	.	-10.0
C[C@@H]1CN([C@H](C)CO)C(=O)Cc2cc(NS(C)(=O)=O)ccc2O[C@@H]1CN(C)Cc1ccc(C(=O)Nc2ccccc2N)cc1	.	.	.	36.4
Cc1c(C(=O)Nc2sc3c(c2C(=O)NCc2ccco2)CCCC3)oc2ccccc12	12.0	-3.5	i	105.9*
C[C@@H]1CN([C@@H](C)CO)C(=O)c2cc(-c3cccc(F)c3)cnc2O[C@H]1CN(C)CC1CCOCC1	.	.	i	.
CC(=O)c1ccc(NC(=O)CNS(=O)(=O)c2cccc(Cl)c2)cc1	68.1*	-0.7	i	20.6
C=C(C(=O)O[C@H]1C[C@]2(C)C(C(C=O)CC[C@H]2O)[C@H]2OC(=O)C(=C)[C@H]12)C(O)CO (stereo partly specified)	-8.1	0.9	i	103.7*
COc1cc2c(cc1OC)CN(C(=O)CSc1n[nH]c(N)n1)CC2	-2.0	-4.7	+	-15.9
COc1ccccc1OCC(=O)Nc1cccc(-c2nc3ccccc3s2)c1	66.8*	5.3	i	9.8
O=C(CCCCc1ccc(O)cc1)CCc1ccc(O)cc1	.	0.8	.	104.5*
SMILES	mut p53 react	STK33 inh	ID4 binder	NOMO-1 viab
CCOC(=O)c1c(NC(=S)N(C)Cc2c(C)nn(C)c2C)sc2c1CCCCCC2	4.4	-0.8	+	37.8
C=C1C(=O)O[C@@H]2C=C(C)[C@@H]3CC[C@@](C)(O)[C@@H]3C[C@H]12	-5.5	1.4	i	37.9
OC(c1ccccc1)c1oc2ccccc2c1-c1cnn(-c2ccccc2)c1 (stereo unspecified)	.	8.1	.	112.1*
C[C@H]1CN([C@@H](C)CO)C(=O)c2cc(NS(=O)(=O)c3ccc(F)cc3)ccc2O[C@@H]1CN(C)S(=O)(=O)c1ccc(F)cc1	.	.	.	16.4
COC(=O)c1ccc(OCC(O)Cn2c(C)nc3ccccc32)cc1 (stereo unspecified)	2.6	0.4	+	68.2
COc1cccc(NC(=O)N[C@H]2C=C[C@H](CC(=O)N3CCOCC3)O[C@@H]2CO)c1	.	.	i	.
CC(C)NC(=O)N(C)C[C@@H]1Oc2c(NC(=O)NC3CCCCC3)cccc2C(=O)N([C@H](C)CO)C[C@@H]1C	.	.	.	8.2
C[C@@H]1CN([C@@H](C)CO)C(=O)Cc2cc(NC(=O)Cc3ccccc3)ccc2O[C@@H]1CN(C)Cc1ccc(C(=O)Nc2ccccc2N)cc1	.	.	.	95.8*
C[C@H](CO)N1C[C@H](C)[C@H](CN(C)Cc2ccc(C(=O)Nc3ccccc3N)cc2)Oc2ccc(NC(=O)Nc3ccc4c(c3)OCO4)cc2CC1=O	.	.	.	126.9*
C[C@@H]1CN([C@@H](C)CO)C(=O)c2cc(N(C)C)ccc2O[C@H]1CN(C)S(=O)(=O)c1ccccc1	8.6	.	i	14.6
C[C@@H]1CN([C@H](C)CO)S(=O)(=O)c2ccc(-c3cccc(C(=O)N(C)C)c3)cc2O[C@H]1CN(C)C(=O)Nc1ccc(F)cc1	9.6	.	+	.
C[C@@H]1CN([C@H](C)CO)C(=O)c2cc(NC(=O)Nc3ccc4c(c3)OCO4)ccc2O[C@H]1CN(C)Cc1ccc(C(=O)O)cc1	4.8	.	i	29.8
CNc1ccccc1C(=O)N1CCc2c([nH]c3ccccc23)C1=O	7.2	2.1	.	95.0*
COc1cc2c(cc1OC)CN(C(=O)[C@H]1[C@@H]3C(=O)O[C@@H](c4ccccc4)[C@@H](c4ccccc4)N3[C@@H](c3ccc(OCCO)cc3)[C@]13C(=O)Nc1ccc(C#CC4=CCCCC4)cc13)CC2	.	21.8*	i	.
COc1ccc(OC)c(NC(=O)c2ccc(C)c(S(=O)(=O)Nc3ccc(C)cc3)c2)c1	0.9	-1.6	+	102.6*
C[C@H]1CN([C@@H](C)CO)C(=O)c2cc(/C=C/c3ccccc3)cnc2O[C@H]1CN(C)Cc1cccnc1	.	.	i	.
O=C(O)COc1cccc(-c2nc3ccccc3s2)c1	-43.1	-2.1	i	26.5
COc1ccc(OC)c(C(=O)c2coc3ccc(O)cc23)c1	.	.	.	135.9*
CO[C@@H]1CN(C)C(=O)c2ccc(N)cc2OC[C@@H](C)NC[C@H]1C	.	.	i	.
CCCCCCCCC/C=C/CCCCC(=O)C1C(=O)CCC(O)C1=O (stereo unspecified)	-0.6	-7.5	i	108.8*
COc1ccc(OC)c(S(=O)(=O)Nc2ccc(C(N)=O)cc2)c1	-3.2	-7.2	i	1.2
